Inconclusive results are not listed. Activity calls are given as the source filed them. How the source made its calls, unless noted: active means hit-call score of the fitted dose curve at least 0.9, where 1 is the maximum; inconclusive means response in the unintended direction; inactive means score below 0.9.

The target in test [1] is human Androgen Receptor (AR), AR (gene 367) (UniProt P10275). Description: NVS_NR_hAR: NovaScreen (NVS) Nuclear Receptor Binding Assay for human Androgen Receptor (AR) (AID 2283332). The procedure, abridged:
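Actives from a duplicate 25 uM single-point screen went on to concentration series. Read-out after 20 h was scintillation counting of displaced radioligand in LnCAP extract, with DMSO as baseline.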

Test [2] has as its target rat Peripheral-type Benzodiazepine Receptor (PBR), Tspo (gene 24230) (UniProt P16257). Description: NVS_MP_rPBR: NovaScreen (NVS) Membrane Protein Assay for rat Peripheral-type Benzodiazepine Receptor (PBR) (AID 2283335). The gist of the method:
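Single-concentration duplicate screening at 25 uM preceded concentration-series retesting of actives. Binding of a specific radioligand to rat kidney membrane PBR was read by filtration radiodetection after 1 h, with plate-wise positive and negative controls.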

Test [3] in a line: NVS_IC_rCaBTZCHL: NovaScreen (NVS) Ion Channel Assay for Calcium Channel, Type L, Benzothiazepine Site (CaBTZCHL) (AID 2283337). The gist of the method:
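Benzothiazepine-site binding was assessed in a tissue-derived, cell-free rat cortical membrane system. After 1.5 h exposure, radioactivity retained on filters was quantified by scintillation; positive and negative controls accompanied every plate.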

Test [4] has as its system guinea pig Histamine Receptor (H2), gene 100729734. Briefly: NVS_GPCR_gH2: NovaScreen (NVS) G Protein-Coupled Receptor Assay for guinea pig Histamine Receptor (H2) (AID 2283342). The gist of the method:
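Guinea pig striatal membrane preparation with specific radioligand; bound counts measured by filtration and scintillation 1 h post-dosing, DMSO as baseline. Chemicals passing a 25 uM duplicate screen were titrated to a 50 uM maximum.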

Test [5] addresses human Constitutive Androstane Receptor (CAR), NR1I3 (gene 9970) (UniProt Q14994). Briefly: NVS_NR_hCAR_Antagonist: NovaScreen (NVS) Nuclear Receptor Binding Assay for human Constitutive Androstane Receptor Antagonism (CAR) (AID 2283344). The procedure, abridged: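 Single 25 uM duplicate primary screen, with concentration-series follow-up on actives. Cell-free binding format run in antagonist mode, TR-FRET signal taken 1 h post-dose; activity is signal loss relative to DMSO.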

The target of test [6] is Androgen Receptor/SRC-1 Co-activator, AR (gene 367) (UniProt P10275). Description: OT_AR_ARSRC1_0960: Odyssey Thera (OT) 16-hour HEK293T Protein-Complementation Assay for Androgen Receptor/SRC-1 Co-activator (AID 2283353).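 Further: actives raise the signal above DMSO so potency reflects increased AR and SRC-1 complex.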 The procedure, abridged:
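Sixteen-hour cell assay: Venus halves fused to AR and SRC-1 in HEK293T report binding. Images at 488/635 nm give an N/C ratio in the 488 nm channel over ≥400 cells, analysed as signal increase over DMSO.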

For test [7] the target is unchanged. Description: OT_AR_ARSRC1_0480: Odyssey Thera (OT) 8-hour HEK293T Protein-Complementation Assay for Androgen Receptor/SRC-1 Co-activator (AID 2283354).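 Further: hits raise the complementation signal above DMSO so AC50 marks enhancers.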 The procedure, abridged: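 After 8 h dosing, stably expressing HEK293T cells with split-Venus AR/SRC-1 fusions were imaged (488, 635nm). The 488nm N/C ratio per image gave the endpoint, analysed in the positive direction against DMSO.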

The test system of test [8] is NCBI gene 100848466. Briefly: NVS_NR_bPR: NovaScreen (NVS) Nuclear Receptor Binding Assay for bovine Progextron Receptor (PR) (AID 2283343).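 On AC50: actives lower bound radioligand signal below DMSO meaning displacement of the label.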 The gist of the method: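 Steps: bovine uterine membranes were dosed with chemical alongside radioligand, incubated 18 hours, then radiodetected by scintillation counting. Initial testing used 25 uM in duplicate; confirmed actives were rerun as concentration series.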

The target of test [9] is rat Mineralocorticoid Receptor (MR), Nr3c2 (gene 25672) (UniProt P22199). Description: NVS_NR_rMR: NovaScreen (NVS) Nuclear Receptor Binding Assay for rat Mineralocorticoid Receptor (MR) (AID 2283355). The gist of the method: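 Single-concentration duplicate screen (25 uM) of radioligand binding in adrenalectomized rat brain supernatant; scintillation detection 24 h after dosing. Positive and negative controls ran on each plate, and confirmed actives went to concentration-response.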

The target in test [10] is Voltage-gated inwardly rectifying potassium channel KCNH2 (Homo sapiens) (UniProt Q12809). Description: NVS_IC_hKhERGCh: NovaScreen (NVS) Ion Channel Assay for human Potassium Channel ERG (KhERGCh) (AID 2283333). The procedure, abridged:
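Membranes from CHO cells expressing human ERG; displacement of radioligand measured by filtration and scintillation after 0.75 h. Single-concentration duplicate screen at 25 uM, then concentration-response for actives; DMSO baseline.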

Test [11] concerns the target bovine Estrogen Receptor (ER), ESR1 (gene 407238) (UniProt P49884). Description: NVS_NR_bER: NovaScreen (NVS) Nuclear Receptor Binding Assay for bovine Estrogen Receptor (ER) (AID 2283345).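 Further: actives lower the bound radioligand count which means they displace the ER ligand.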 The gist of the method:
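Scintillation counting of displaced radioligand gave the readout; bovine uterine membrane extract supplied the receptor. Measured 18 h post-dose, normalized to DMSO baseline. Single 25 uM duplicate screen preceded concentration-response follow-up.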

Test [12] has as its target Estrogen receptor (Homo sapiens) (UniProt P03372). Briefly: OT_ER_ERaERa_1440: Odyssey Thera (OT) 24-hour HEK293T Protein-Complementation Assay for Estrogen Receptor-alpha/-alpha Homodimer (AID 2283349).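 Further: hits raise fluorescence above DMSO for agonists and antagonists alike.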 The procedure, abridged:
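Stably transfected HEK293T; ERα LBD homodimer PCA. 24 h dosing, fluorescence intensity read, gain-of-signal vs DMSO.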

Test [13] has the same target. Description: OT_ER_ERaERa_0480: Odyssey Thera (OT) 8-hour HEK293T Protein-Complementation Assay for Estrogen Receptor-alpha/-alpha Homodimer (AID 2283351).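 Further: rise in fluorescence from reassembled reporter fragments on ERα LBD homodimer in nucleus or whole cell.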 The gist of the method: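 Measures ERα LBD (aa 310-547) homodimer complementation in stably transfected HEK293T at 8 h post-dose, with fluorescence intensity quantified on a laser scanning cytometer relative to DMSO controls.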

The target of test [14] is rat Gamma-Aminobutyric Acid Type A Receptor BDZ, alpha 6 site (GABARa6), Gabra6 (gene 29708) (UniProt P30191). Description: NVS_LGIC_rGABARa6: NovaScreen (NVS) Ligand-Gated Ion Channel Assay for rat Gamma-Aminobutyric Acid Type A Receptor BDZ, alpha 6 site (GABARa6) (AID 2283339). The gist of the method: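 Actives from a 25 uM duplicate screen were retested in concentration series (max 50 uM). Specific radioligand displacement from rat cerebellar membranes was counted by filter-based scintillation at 1 h; DMSO served as baseline.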

Test [15] concerns the target Small conductance calcium-activated potassium channel protein 1 (Rattus norvegicus) (UniProt P70606). Briefly: NVS_IC_rKCaCh: NovaScreen (NVS) Ion Channel Assay for rat Potassium Channel, Ca2+ Act., VI (KCaCh) (AID 2283336). The procedure, abridged:
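Filter-based scintillation counting of radioligand bound to rat forebrain membrane preparations, measured 1 h after compound addition. Primary screen used 25 uM in duplicate, with concentration-response follow-up; signal decrease relative to DMSO marks activity.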

The target of test [16] is Estrogen receptor (Homo sapiens) (UniProt P03372). Description: NVS_NR_hER: NovaScreen (NVS) Nuclear Receptor Binding Assay for human Estrogen Receptor (ER) (AID 2283348). The gist of the method:
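Radiodetection of ligand displacement in a lysate-based, cell-free format using MCF7 extracts, read at 18 hours. Duplicate 25 uM primary testing, then concentration series for actives.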

Test [17] concerns the target Estrogen receptor (Homo sapiens) + Estrogen receptor beta (Homo sapiens) (UniProt P03372+Q92731). Description: OT_ER_ERaERb_0480: Odyssey Thera (OT) 8-hour HEK293T Protein-Complementation Assay for Estrogen Receptor-alpha/-beta Heterodimer (AID 2283352). The procedure, abridged:
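Compound added to HEK293T cells carrying split-reporter-tagged ER-alpha and ER-beta LBDs, incubated 8 hours, then imaged by laser scanning cytometer. Signal rise in nucleus, or nucleus and cytoplasm, over vehicle was fitted in the positive direction.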

Test [18] addresses Glutamate receptor ionotropic, kainate 1 (Rattus norvegicus) (UniProt P22756). Briefly: NVS_IC_rKAR: NovaScreen (NVS) Ion Channel Assay for rat Kainic Acid Receptors (KAR) (AID 2283334; active means hit-call score of the fitted dose curve at least 0.9, where 1 is the maximum; inactive means score below 0.9). The procedure, abridged:
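Rat forebrain membrane preparation incubated 1 h with radioligand and test chemical; bound signal read by filtration and scintillation. Single-concentration screen at 25 uM, then concentration series to 50 uM maximum.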

For test [19], the target named is rat Glutamate, MK-801 Agonist Site (GluNMDA_MK801), Grin1 (gene 24408) (UniProt P35439). Briefly: NVS_LGIC_rGluNMDA_MK801_Agonist: NovaScreen (NVS) Ligand-Gated Ion Channel Assay for rat Glutamate, MK-801 Agonist Site (GluNMDA_MK801) (AID 2283340). The procedure, abridged:
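Rat forebrain membrane preparation; MK-801-site radioligand binding read by filtration and scintillation after 1.5 h. Single-point 25 uM duplicate screen, followed by singleton concentration series to 50 uM max; DMSO baseline.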

Sequence of Androgen Receptor/SRC-1 Co-activator, AR (gene 367) (P10275 whole entry, looked up, the tested form may be a part): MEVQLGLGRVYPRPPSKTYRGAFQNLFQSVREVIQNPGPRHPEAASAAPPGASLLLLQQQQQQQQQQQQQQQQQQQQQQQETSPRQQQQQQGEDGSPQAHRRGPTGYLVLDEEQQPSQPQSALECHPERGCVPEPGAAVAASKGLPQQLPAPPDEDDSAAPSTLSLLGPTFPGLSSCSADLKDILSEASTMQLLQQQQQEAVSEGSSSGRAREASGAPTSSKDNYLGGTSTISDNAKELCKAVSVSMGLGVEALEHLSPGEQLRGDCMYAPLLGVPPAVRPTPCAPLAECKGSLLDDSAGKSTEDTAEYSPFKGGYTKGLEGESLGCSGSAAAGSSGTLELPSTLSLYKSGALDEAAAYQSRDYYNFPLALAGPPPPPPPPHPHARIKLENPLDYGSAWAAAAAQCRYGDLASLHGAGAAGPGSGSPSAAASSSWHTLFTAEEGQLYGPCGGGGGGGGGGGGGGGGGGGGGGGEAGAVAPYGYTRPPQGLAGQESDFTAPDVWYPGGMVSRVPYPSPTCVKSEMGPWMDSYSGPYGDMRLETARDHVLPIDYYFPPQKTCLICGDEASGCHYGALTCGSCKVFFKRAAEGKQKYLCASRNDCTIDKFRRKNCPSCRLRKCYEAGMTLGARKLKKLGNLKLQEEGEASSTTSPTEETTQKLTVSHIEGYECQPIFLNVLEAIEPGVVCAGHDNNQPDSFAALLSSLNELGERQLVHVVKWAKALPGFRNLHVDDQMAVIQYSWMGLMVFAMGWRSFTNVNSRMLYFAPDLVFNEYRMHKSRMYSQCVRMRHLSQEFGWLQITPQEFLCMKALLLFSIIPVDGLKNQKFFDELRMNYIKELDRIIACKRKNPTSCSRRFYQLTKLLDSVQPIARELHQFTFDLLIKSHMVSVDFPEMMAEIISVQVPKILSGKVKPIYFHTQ
Sequence of human Androgen Receptor (AR), AR (gene 367) (P10275 whole entry, looked up): as the sequence (P10275 whole entry, looked up, the tested form may be a part) above
Sequence of Voltage-gated inwardly rectifying potassium channel KCNH2 (Homo sapiens) (Q12809 whole entry, looked up): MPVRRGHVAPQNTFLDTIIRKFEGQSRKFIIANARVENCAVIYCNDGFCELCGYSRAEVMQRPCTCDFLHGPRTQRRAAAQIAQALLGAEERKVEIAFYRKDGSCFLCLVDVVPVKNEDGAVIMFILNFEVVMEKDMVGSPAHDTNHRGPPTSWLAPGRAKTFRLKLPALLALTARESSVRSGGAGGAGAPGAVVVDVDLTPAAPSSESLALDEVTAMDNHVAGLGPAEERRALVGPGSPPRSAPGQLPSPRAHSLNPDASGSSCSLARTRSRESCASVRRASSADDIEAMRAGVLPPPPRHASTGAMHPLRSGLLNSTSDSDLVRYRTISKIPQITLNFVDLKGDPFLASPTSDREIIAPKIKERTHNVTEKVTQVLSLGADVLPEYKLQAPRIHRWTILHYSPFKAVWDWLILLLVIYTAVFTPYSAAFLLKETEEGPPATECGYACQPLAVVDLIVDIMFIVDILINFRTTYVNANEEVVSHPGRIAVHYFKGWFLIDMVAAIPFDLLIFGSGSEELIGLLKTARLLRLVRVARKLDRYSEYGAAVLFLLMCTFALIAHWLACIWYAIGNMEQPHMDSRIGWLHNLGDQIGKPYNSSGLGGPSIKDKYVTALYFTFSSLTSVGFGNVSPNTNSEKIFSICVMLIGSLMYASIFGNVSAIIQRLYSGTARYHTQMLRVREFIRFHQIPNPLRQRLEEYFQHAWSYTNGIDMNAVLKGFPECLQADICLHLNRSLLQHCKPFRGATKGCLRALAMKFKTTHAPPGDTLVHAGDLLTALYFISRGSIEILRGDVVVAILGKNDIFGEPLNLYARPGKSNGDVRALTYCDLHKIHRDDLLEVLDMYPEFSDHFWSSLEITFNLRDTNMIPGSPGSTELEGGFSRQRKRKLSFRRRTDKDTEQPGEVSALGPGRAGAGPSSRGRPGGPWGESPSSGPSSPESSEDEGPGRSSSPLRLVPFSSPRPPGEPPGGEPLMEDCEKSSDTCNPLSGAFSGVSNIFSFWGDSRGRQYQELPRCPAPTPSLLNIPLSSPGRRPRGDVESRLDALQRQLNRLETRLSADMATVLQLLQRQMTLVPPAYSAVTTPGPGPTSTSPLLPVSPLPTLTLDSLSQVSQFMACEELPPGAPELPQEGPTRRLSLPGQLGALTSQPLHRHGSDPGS
Sequence of Estrogen receptor (Homo sapiens) (P03372 whole entry, looked up, the tested form may be a part): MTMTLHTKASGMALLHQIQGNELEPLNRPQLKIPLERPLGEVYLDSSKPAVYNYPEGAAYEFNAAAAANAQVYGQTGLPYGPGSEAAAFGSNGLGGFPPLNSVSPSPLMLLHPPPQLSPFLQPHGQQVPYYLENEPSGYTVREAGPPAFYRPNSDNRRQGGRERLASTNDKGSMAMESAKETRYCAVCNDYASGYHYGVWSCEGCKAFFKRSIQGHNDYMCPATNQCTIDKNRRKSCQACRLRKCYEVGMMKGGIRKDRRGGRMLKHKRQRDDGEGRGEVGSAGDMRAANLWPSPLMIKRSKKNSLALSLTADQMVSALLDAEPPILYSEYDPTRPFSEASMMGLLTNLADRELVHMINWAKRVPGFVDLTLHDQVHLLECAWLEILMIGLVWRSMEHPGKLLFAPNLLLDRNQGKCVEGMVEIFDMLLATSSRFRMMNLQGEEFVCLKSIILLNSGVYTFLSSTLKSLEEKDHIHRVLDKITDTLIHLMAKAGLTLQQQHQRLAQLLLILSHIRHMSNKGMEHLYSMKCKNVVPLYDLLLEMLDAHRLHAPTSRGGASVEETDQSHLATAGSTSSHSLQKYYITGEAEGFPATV
Sequence of human Constitutive Androstane Receptor (CAR), NR1I3 (gene 9970) (Q14994 whole entry, looked up): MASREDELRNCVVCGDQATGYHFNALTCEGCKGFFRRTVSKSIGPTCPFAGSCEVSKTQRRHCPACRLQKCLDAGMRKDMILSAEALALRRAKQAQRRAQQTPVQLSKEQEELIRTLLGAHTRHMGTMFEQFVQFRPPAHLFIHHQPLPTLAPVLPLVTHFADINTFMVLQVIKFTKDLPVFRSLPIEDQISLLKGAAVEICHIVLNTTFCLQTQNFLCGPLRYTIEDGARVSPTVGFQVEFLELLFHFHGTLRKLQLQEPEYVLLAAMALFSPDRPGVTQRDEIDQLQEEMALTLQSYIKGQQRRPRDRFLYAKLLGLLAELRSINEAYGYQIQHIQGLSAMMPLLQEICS
Sequence of rat Peripheral-type Benzodiazepine Receptor (PBR), Tspo (gene 24230) (P16257 whole entry, looked up): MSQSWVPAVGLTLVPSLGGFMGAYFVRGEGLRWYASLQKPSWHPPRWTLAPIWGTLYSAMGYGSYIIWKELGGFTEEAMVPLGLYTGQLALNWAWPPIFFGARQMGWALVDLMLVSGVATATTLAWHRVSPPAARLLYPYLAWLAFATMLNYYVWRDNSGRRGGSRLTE
Sequence of rat Gamma-Aminobutyric Acid Type A Receptor BDZ, alpha 6 site (GABARa6), Gabra6 (gene 29708) (P30191 whole entry, looked up): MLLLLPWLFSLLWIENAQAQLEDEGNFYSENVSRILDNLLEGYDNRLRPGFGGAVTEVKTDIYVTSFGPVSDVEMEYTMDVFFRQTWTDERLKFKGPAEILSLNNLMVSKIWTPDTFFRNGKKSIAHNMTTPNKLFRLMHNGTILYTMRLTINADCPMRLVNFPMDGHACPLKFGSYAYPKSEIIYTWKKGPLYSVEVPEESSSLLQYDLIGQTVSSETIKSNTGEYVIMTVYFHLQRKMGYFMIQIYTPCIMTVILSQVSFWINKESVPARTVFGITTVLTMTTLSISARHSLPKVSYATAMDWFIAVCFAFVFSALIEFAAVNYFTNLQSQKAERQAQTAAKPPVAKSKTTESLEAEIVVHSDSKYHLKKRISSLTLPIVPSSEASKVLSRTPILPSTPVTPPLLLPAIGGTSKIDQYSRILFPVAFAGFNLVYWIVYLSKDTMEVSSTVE

By AC50 is commonly meant the concentration at which the activity in the assay is half-maximal. As to `COc1ccc(C(=CC(=O)N2CCOCC2)c2ccc(Cl)cc2)cc1OC`, in [1], the AC50 is 1.79 µM (active). Further, the compound was classed as inactive in test [2], in test [3], in test [4], in test [5], in test [6] and in [7].

Consider `CCCSP(=O)(OCC)Oc1ccc(Br)cc1Cl` (centres undefined), for which the AC50 was 0.28 µM (active) in test [2], 20.1 µM (active) in [8] and 16 µM (active) in test [5].

On to `CCOP(=S)(OCC)Oc1ccc([N+](=O)[O-])cc1`, for which the AC50 in test [2] was 3.61 µM (active); in test [8] it was 2.23 µM (active). Further, the call in test [5] and in [9] was inactive.

Regarding `CC[C@H](C)[C@H]1O[C@]2(C=C[C@@H]1C)C[C@@H]1C[C@@H](C/C=C(\C)[C@@H](O[C@H]3C[C@H](OC)[C@@H](O[C@H]4C[C@H](OC)[C@@H](NC)[C@H](C)O4)[C@H](C)O3)[C@@H](C)/C=C/C=C3\CO[C@@H]4[C@H](O)C(C)=C[C@@H](C(=O)O1)[C@]34O)O2`, the AC50 in test [10] is 0.00229 µM (active); in test [3], 10 µM (active); in test [4], 26.4 µM (active); in [5], 31 µM (active). Also, the result in test [11], in [12] and in [13] was inactive.

For `O=[N+]([O-])c1cc(C(F)(F)F)c(Cl)c([N+](=O)[O-])c1Nc1ncc(C(F)(F)F)cc1Cl`, the call in test [10], in test [5] and in test [12] was inactive.

Consider `FC(F)C(F)(F)OCC(Cn1cncn1)c1ccc(Cl)cc1Cl` (centres undefined), for which the AC50 was 19.9 µM (active) in test [10]; 5.37 µM (active) in test [2]; 7.26 µM (active) in [3]; 10.1 µM (active) in test [4]; 25 µM (active) in test [8]. For the same compound, the result in test [14] was inactive.

As for `CN(C)[C@@H]1C(=O)C(C(N)=O)=C(O)[C@@]2(O)C(=O)C3=C(O)c4c(O)cccc4[C@@](C)(O)[C@H]3[C@H](O)[C@@H]12`, the call in [2] was inactive.

With `CN(C)C(=O)Nc1cccc(C(F)(F)F)c1`, in test [2], the AC50 is 10.8 µM (active). The outcome in test [15] and in [14] was inactive.

Take `CCOC(=O)CC(SP(=O)(OC)OC)C(=O)OCC` (centres undefined): the AC50 in [2] is 19.7 µM (active). Moreover, the result in [8] and in test [5] was inactive.

Consider `CC(C)N(C(=O)SCC(Cl)=C(Cl)Cl)C(C)C`, for which the AC50 is 45.6 µM (active) in [2] and 36.8 µM (active) in test [8]. Moreover, the call in [5] was inactive.

With `CNC(=O)ON=C(SC)C(=O)N(C)C`, the compound was classed as inactive in test [2], in test [8], in test [5], in [11], in test [16] and in test [12]. Besides, the result in test [13], in [17], in [6] and in test [7] was inactive.

As to `CCCSP(=O)(OCC)SCCC`, the compound was called inactive in [1], in [8], in [5] and in test [6]. Also, the AC50 in test [2] is 11.5 µM (active).

For `C[Si](Cn1cncn1)(c1ccc(F)cc1)c1ccc(F)cc1`, the call in test [2] was inactive. Moreover, the AC50 in [8] is 25 µM (active).

As for `CCOP(=S)(OCC)Oc1ccc2c(C)c(Cl)c(=O)oc2c1`, the AC50 in test [2] was 0.541 µM (active); in [8], 1.01 µM (active).

Regarding `CCOP(=S)(Oc1cnc(C(C)(C)C)nc1)OC(C)C` (centres undefined), the compound was classed as inactive in [2].

As for `CCCOCC(=Nc1ccc(Cl)cc1C(F)(F)F)n1ccnc1`, the result in test [10], in test [3] and in [8] was inactive. Besides, the AC50 was 0.807 µM (active) in test [2] and 5.88 µM (active) in test [5].

Turning to `COP(=O)(NC(C)=O)SC` (centres undefined), the outcome in test [18] was inactive.

With `C=C(C)[C@H]1Cc2c(ccc3c2O[C@@H]2COc4cc(OC)c(OC)cc4[C@@H]2C3=O)O1`, the outcome in [1], in test [8] and in test [5] was inactive. Besides, the AC50 was 4.23 µM (active) in test [2], 0.088 µM (active) in test [6] and 0.973 µM (active) in test [7].

Regarding `CSc1nc(NC(C)C)nc(NC(C)C)n1`, in test [10], the AC50 was 6.4 µM (active). Also, the compound was classed as inactive in test [12], in test [13] and in test [17].

As to `CCc1cccc(C)c1N(C(=O)CCl)C(C)COC` (centres undefined), the AC50 in [2] was 8.9 µM (active); in [5], 12.9 µM (active). Further, the result in test [19] and in test [8] was inactive.

For `CCCCSP(=O)(SCCCC)SCCCC`, the call in [10] and in test [5] was inactive. Besides, in [2], the AC50 is 3.75 µM (active).

For `C#CC(C)(C)NC(=O)c1cc(Cl)cc(Cl)c1`, the AC50 in [2] is 0.19 µM (active). In addition, the result in [8] and in [5] was inactive.

For the compound `C#CCC1=C(C)C(OC(=O)C2C(C=C(C)C)C2(C)C)CC1=O` (centres undefined), in [2], the AC50 was 20 µM (active). Besides, the result in test [8] and in [5] was inactive.

These data come from PubChem BioAssay (EPA / NIEHS).
